Screening data as filed in PubChem BioAssay.
AmpC detergent – inhibitors of E. coli AmpC beta-lactamase with detergent | P00811 | Potency, µM (highest dose often 114 µM), for inactives: at the highest dose activity change, negative = inhibition, hits mostly inhibitors | 0.041% of 370,000 active | AmpC hydrolysis of nitrocefin, absorbance 480 nm, 0.01% Triton | AID 485294;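 note: 0% = no-compound wells and -100% = no-enzyme wells; nearly all actives have a fitted effect of over 25% in size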
Target sequence (P00811 whole entry, looked up): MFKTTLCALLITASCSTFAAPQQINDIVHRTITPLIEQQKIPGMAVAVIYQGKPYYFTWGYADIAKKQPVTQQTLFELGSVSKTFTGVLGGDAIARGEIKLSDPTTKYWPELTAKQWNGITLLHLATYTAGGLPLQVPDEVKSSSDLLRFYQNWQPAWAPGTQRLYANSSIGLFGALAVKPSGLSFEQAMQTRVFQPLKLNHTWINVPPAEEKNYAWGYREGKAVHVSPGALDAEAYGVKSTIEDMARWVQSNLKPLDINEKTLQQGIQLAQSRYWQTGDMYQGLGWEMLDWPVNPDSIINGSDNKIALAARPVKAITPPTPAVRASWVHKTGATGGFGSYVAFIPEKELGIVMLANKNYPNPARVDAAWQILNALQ
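AmpC (5.3 nM in the dispensed reagent) in 20 mM phosphate pH 7.0 with 0.01% (detergent screen) or 0.0001% Triton X-100 was preincubated with compounds for 15 min at room temperature. Nitrocefin was then added from an 800 uM solution, and hydrolysis was followed at 480 nm.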
Sm TGR inh – S. mansoni TGR enzyme inhibition; Potency, µM (doses to about 114 µM), without a hit: at the top dose activity change, negative = inhibition, hits mostly inhibitors; AID 485364; purified TGR, DTNB reduction, TNB absorbance 405 nm; Q962Y6; 3% of 360,000 active; note: nearly all actives have a fitted effect of over 60% in size
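Kinetic colorimetric format: TGR-catalysed, NADPH-driven DTNB reduction monitored via TNB absorbance. Enzyme dispensed at 20 nM; compound exposure 15 min at room temperature before reaction start.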
AmpC no deterg – inhibitors of E. coli AmpC beta-lactamase without detergent; 0.52% of 330,000 active; Potency, µM (doses to about 57.1 µM), without a hit: at the top dose activity change, negative = inhibition, actives largely listed as inhibitors; AID 485341; P00811; AmpC nitrocefin hydrolysis, absorbance 480 nm, 0.0001% Triton;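 note: plate controls were no compound for no effect and no enzyme for full effect; nearly all actives have a fitted effect of over 20% in size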
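20 mM phosphate pH 7.0 + 0.01% (detergent screen) or 0.0001% Triton X-100; 5.3 nM AmpC reagent; cpd preinc 15 min RT; nitrocefin (800 uM stock) to start; A480 q20 s × 4 min; Activity was normalised to no-enzyme and no-compound control wells.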
Starred values were filed as active, the others as inactive; ! = a repeat was not active. A selection: hits, their analogues and other compounds. The true share with any hit is near 3.3%. Calls come from the whole dose curve; as a rule, active = well fitted curve in the direction sought with a large enough effect; inconclusive = small, poorly fitted or top-dose-only effect, or another doubt; inactive = no such curve, though single readings can be large; an effect the other way counts as inactive or inconclusive. Unless noted, % is set by controls: 0 for no effect and ±100 for the full control effect; potency is the fitted concentration of half-maximal effect.

Results for Cc1ccc(C)c(C(C)NC(=O)CC#N)c1 (configuration not stated) ?
AmpC detergent: -8.5%; AmpC no deterg: -11.4%

Results for c1ccc(CNc2c3c(nc4ncnn24)CCCC3)nc1 ?
AmpC detergent: 6.9%; Sm TGR inh: -24.7%; AmpC no deterg: -6.7%

What do the screens show for `COc1cccc(/C=N/NC(=O)c2ccccc2)c1OS(=O)(=O)c1ccccc1`?
AmpC detergent: -6.7%; Sm TGR inh: -4.8%; AmpC no deterg: 31.6µM*

How did C#CCOc1ccc(C2C3=C(CC(C)(C)CC3=O)N(CC(=O)O)C3=C2C(=O)CC(C)(C)C3)cc1OC do in these assays?
AmpC detergent: 0.7%; Sm TGR inh: 35.5µM*; AmpC no deterg: 50.3%

What do the screens show for `C#CCOc1ccc(C2C3=C(CC(C)(C)CC3=O)N(CC(=O)O)C3=C2C(=O)CC(C)(C)C3)cc1`?
AmpC detergent: 0.6%; Sm TGR inh: 0.0%; AmpC no deterg: -6.5%

How did CC1CCCCN1CCCNc1ccc(C(CC(N)=O)NC(=O)Cc2ccc(Cl)cc2)cc1[N+](=O)[O-] (configuration not stated) do in these assays?
AmpC detergent: inconclusive; Sm TGR inh: -17.0%; AmpC no deterg: -5.7%

How did CC(=O)Nc1nn(C)c2nc(C)cc(C)c12 do in these assays?
AmpC detergent: -0.9%; Sm TGR inh: 1.8%; AmpC no deterg: -4.7%

How did Cc1ccc(S(=O)(=O)c2nc(S(C)(=O)=O)sc2N2CCC(C)CC2)cc1 do in these assays?
AmpC detergent: -0.3%; Sm TGR inh: 1.78µM*; AmpC no deterg: 49.1%

How did CCC1(c2ccc(F)cc2)NC(=O)N(CC(=O)NCC(=O)Nc2cccc(C)c2C)C1=O (configuration not stated) do in these assays?
AmpC detergent: -14.8%; Sm TGR inh: -1.4%; AmpC no deterg: 34.6%

What do the screens show for `CC(C)CCC(C)NC(=O)C1CCN(S(=O)(=O)/C=C/c2ccccc2)CC1` (configuration not stated)?
AmpC detergent: -8.6%; Sm TGR inh: 5.5%; AmpC no deterg: -0.4%

Results for COC(=O)CSc1[nH]c2cc(C)ccc2c1[N+](=O)[O-] ?
AmpC detergent: -0.1%; Sm TGR inh: -34.5%; AmpC no deterg: -34.4%

What do the screens show for `Oc1ccc2c3c1O[C@H]1c4[nH]c5ccccc5c4C[C@@]4(O)C(C2)N(CC2CC2)CC[C@]314`?
AmpC detergent: -4.7%; Sm TGR inh: 17.8µM*; AmpC no deterg: -7.0%

What do the screens show for `COc1ccc(C(=O)NCC(C)(C)N2CCOCC2)cc1S(=O)(=O)N1CCCC1`?
AmpC detergent: -0.7%; Sm TGR inh: -1.5%; AmpC no deterg: -24.9%

What do the screens show for `COCCN(C(=O)Cc1cccs1)C(C(=O)NCc1ccc(OC)cc1)c1ccc(C)cc1` (configuration not stated)?
AmpC detergent: 5.9%; Sm TGR inh: -2.1%; AmpC no deterg: 0.316µM*

How did Oc1ccc(/C=N/Nc2cccc3cccnc23)c(O)c1 do in these assays?
AmpC detergent: 1.9%; Sm TGR inh: -5.7%; AmpC no deterg: -27.0%

What do the screens show for `O=C(CCSc1nc(-c2ccco2)cc(C(F)(F)F)n1)NCC1CCCO1` (configuration not stated)?
AmpC detergent: -11.2%; Sm TGR inh: 9.5%; AmpC no deterg: 42.1%

Results for C[C@]12CCC(=O)C[C@@H]1CC[C@@H]1[C@@H]2CC[C@]2(C)[C@@H](C(=O)COC(=O)CCC(=O)O)CC[C@@H]12 ?
AmpC detergent: 5.4%; Sm TGR inh: 0.0%; AmpC no deterg: 1.9%

What do the screens show for `CCCNCCC(c1ccco1)c1ccccc1OC` (configuration not stated)?
AmpC detergent: inconclusive; Sm TGR inh: -8.3%; AmpC no deterg: 5.9%

Results for CN(Cc1ccccc1)c1nc2c(c(=O)[nH]c(=O)n2C)n1Cc1ccccc1 ?
AmpC detergent: inconclusive; Sm TGR inh: 0.4%; AmpC no deterg: 98.8%

How did O=S(=O)(Nc1ccccn1)c1ccc(Cl)cc1 do in these assays?
AmpC detergent: -6.3%; Sm TGR inh: 3.8%; AmpC no deterg: -1.8%

How did O=[N+]([O-])c1ccc(CN2CCN(c3nc4ccccc4s3)CC2)cc1 do in these assays?
AmpC detergent: -5.7%; Sm TGR inh: inconclusive; AmpC no deterg: 7.2%

Results for Cc1ccc(NC(=O)C(OC(=O)c2ccc(F)cc2)c2ccccc2)cc1Cl (configuration not stated) ?
AmpC detergent: -0.7%; Sm TGR inh: -5.7%; AmpC no deterg: -19.9%

How did COc1ccc2nc(NC(=O)c3ccc(NS(=O)(=O)c4cccs4)cc3)sc2c1 do in these assays?
AmpC detergent: inconclusive; Sm TGR inh: -10.1%; AmpC no deterg: 2.51µM*

What do the screens show for `O=C(c1ccccc1NS(=O)(=O)c1ccc(F)cc1)N1CCOCC1`?
AmpC detergent: 2.3%; Sm TGR inh: 2.6%; AmpC no deterg: -13.1%

Results for O=C(Nc1ccccc1)Nc1ccc(S(=O)(=O)N2CCCCC2)cc1 ?
AmpC detergent: -16.5%; Sm TGR inh: -0.1%; AmpC no deterg: -44.6%

How did CCc1nnc(NC(=O)CSc2sc3c(O)cc(=O)[nH]c3c2C#N)s1 do in these assays?
AmpC detergent: 0.9%; Sm TGR inh: 35.5µM*; AmpC no deterg: -38.6%

Results for CCN1C(=O)c2ccc(C(=O)Nc3ccc(O)cc3C)cc2C1=O ?
AmpC detergent: -8.8%; Sm TGR inh: 2.1%; AmpC no deterg: -10.8%

How did Cc1ccc(C(=O)Nc2ncc(C)s2)o1 do in these assays?
AmpC detergent: -2.1%; Sm TGR inh: 3.4%; AmpC no deterg: -4.4%

Results for CC(=O)Nc1cccc(-c2nnc(SCC(=O)c3cc([N+](=O)[O-])ccc3Cl)o2)c1 ?
AmpC detergent: -2.8%; Sm TGR inh: -22.1%

What do the screens show for `Cc1cccc(C(=O)n2nc(-c3ccco3)nc2NCc2ccccc2)c1`?
AmpC detergent: 9.7%; Sm TGR inh: 35.5µM*

How did Cn1nnc(NC(=O)c2ccco2)n1 do in these assays?
AmpC detergent: 5.4%; Sm TGR inh: 25.0%; AmpC no deterg: -7.6%

What do the screens show for `Cc1cc(C)c2nc(SCC(=O)NCCC3=CCCCC3)cc(C)c2c1`?
AmpC detergent: -13.9%; Sm TGR inh: 4.1%; AmpC no deterg: -2.0%

How did CS(=O)(=O)c1cccc(-c2nnc(NC(=O)CCS(=O)(=O)c3ccccc3)o2)c1 do in these assays?
AmpC detergent: inconclusive; Sm TGR inh: 0.0%; AmpC no deterg: -13.0%

What do the screens show for `COc1ccc(/C(C)=N/NC(=O)c2ccc(NS(=O)(=O)c3cccs3)cc2)cc1`?
AmpC detergent: -9.6%; Sm TGR inh: -9.0%; AmpC no deterg: 10µM*

Results for Cc1cc(C)n(CCO)c(=O)n1 ?
AmpC detergent: inconclusive; Sm TGR inh: 17.8%; AmpC no deterg: -19.8%

Results for CCc1ccc(NC(=O)CSc2nc(-c3ccccc3)c(C#N)c(=O)[nH]2)cc1 ?
AmpC detergent: 14.8%; Sm TGR inh: -15.1%

How did C=CCn1c(SCC(=O)NCc2ccco2)nnc1-c1ccc2ccccc2n1 do in these assays?
AmpC detergent: -5.7%; Sm TGR inh: 15.8µM*; AmpC no deterg: 23.4%

How did CCSc1nnc(NC(=O)C2CCN(S(=O)(=O)c3cc(C(F)(F)F)ccc3Cl)CC2)s1 do in these assays?
AmpC detergent: inconclusive; Sm TGR inh: 89.1µM*; AmpC no deterg: -51.9%
